# Assay outcomes (PubChem)
# A selection: hits, their analogues and other compounds. The true share with any hit is near 5.7%.
# KB-3-1 cytotox = KB-3-1 parental cell cytotoxicity; Potency, µM (highest dose often 46.1 µM), actives largely listed as cytotoxic; actives 1.4% (n = 400,000); KB-3-1 viability, CellTiter-Glo ATP luminescence, 72 h; note: nearly all actives have a fitted effect of over 60% in size
#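 Cells are dispensed, compounds pinned in, plates held at 37 °C for 72 h, then CellTiter-Glo is added and luminescence read after 10 minutes. Cell line: parental KB-3-1 in phenol-red-free DMEM, 10% FBS.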
# KB-V1 cytotox = kills drug-selected multidrug resistant KB-V1 cells; KB-V1 MDR cells viability, CellTiter-Glo, 72 h; Potency, µM (highest dose often 46.1 µM), most hits filed as cytotoxic; actives 3.4% (n = 400,000); AID 1347076; note: nearly all actives have a fitted effect of over 60% in size
#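 Cytotoxicity via CellTiter-Glo luminescence after 72 h compound exposure at 37 degrees C. Cells: drug-selected KB-V1 line, DMEM phenol-red free plus 10% FBS. Compounds tested at multiple concentrations; normalized data fitted to concentration-effect curves.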
# HT1080 IDH1KD tx = toxicity to HT-1080 IDH1 knockdown cells (counter line); HT-1080 IDH1 knockdown viability, ATP luminescence, 48 h; Potency, µM (top dose mostly 46.1 µM), most hits filed as cytotoxic; actives 2% (n = 360,000); AID 686971
#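 CellTiter-Glo luminescence after 48 h compound exposure at 37 degrees C of IDH1-knockdown HT-1080 cells in 5% FBS RPMI. %Activity scaled between DMSO wells and cell-free media wells, with curves fitted and assigned curve classes.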
# HT1080-NT tox = kills 2HG-producing HT-1080-NT fibrosarcoma cells; Potency, µM (highest dose often 46.1 µM), actives largely listed as cytotoxic; HT-1080-NT fibrosarcoma viability, CellTiter-Glo ATP luminescence, 48 h; actives 1.6% (n = 360,000);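 note: NT is the 2HG producing partner of a matched IDH1 knockdown line; nearly all actives have a fitted effect of over 55% in size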
#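 A 48-hour cytotoxicity screen used HT-1080-NT cells plated 2 hours before compound delivery. ATP-based CellTiter-Glo luminescence measured viability, normalized to DMSO and no-cell controls.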
# A number is an active result; i = inactive; ? = inconclusive; nt = no result given. Calls come from the whole dose curve; as a rule, active = well fitted curve in the direction sought with a large enough effect; inconclusive = small, poorly fitted or top-dose-only effect, or another doubt; inactive = no such curve, though single readings can be large; an effect the other way counts as inactive or inconclusive.
SMILES,KB-3-1 cytotox,KB-V1 cytotox,HT1080 IDH1KD tx,HT1080-NT tox
O=C(C1CC1)N1CCc2cc(Br)cc(S(=O)(=O)Nc3ccc(C(F)(F)F)cc3)c21,i,i,nt,nt
O=C(NCCc1ccccc1)c1cc(-c2ccccc2)nc2n[nH]c(-c3ccccc3)c12,i,i,nt,nt
CCOc1cc(C#N)c(-n2nnc3c(sc4nc(C)cc(C)c43)c2=O)cc1OCC,i,i,nt,nt
O=S(=O)(c1ccccc1)c1nc(-c2ccc(F)cc2)oc1N1CCCCCC1,i,?,nt,nt
COc1ccccc1-c1cc(NC=O)c2ncc(-c3ccc(F)cc3)n2c1,16.4µM,9.2µM,18.4µM,?
Cc1ccc(Oc2cc(NC(=O)CCCn3nc([N+](=O)[O-])cc3C)cc([N+](=O)[O-])c2)cc1,i,5.2µM,i,i
Clc1ccc(CNc2nc(CN3CCOCC3)nc3scc(-c4ccccc4)c23)cc1,?,20.6µM,i,i
COCCn1c(Br)nc2c1c(=O)n(C)c(=O)n2C,i,i,i,i
COc1cccc(CNC(=O)CSc2nc3ccccc3nc2Cc2ccc(C)cc2)c1OC,i,i,nt,nt
CCc1nn(C(C)C(=O)N2CCN(c3ccc(OC)cc3)CC2)c(=O)c2cc3occc3n12 (stereo unspecified),9.2µM,i,?,i
COc1cc(NS(C)(=O)=O)ccc1Nc1c2ccccc2nc2ccccc12,?,18.4µM,16.4µM,11.6µM
CN(C)CCCNc1cc(N2CCN(C)CC2)ncn1,i,i,nt,nt
CCc1nn(CC(=O)NC2CC2)c(=O)c2cc3c(OC)cccc3n12,i,i,nt,nt
CC(=O)Nc1cccc(NC(=O)C2(c3cccs3)CCOCC2)c1,i,i,nt,nt
CCCn1c(NC(=O)c2ccco2)nc2ccccc21,i,15µM,i,?
CCc1nc(Nc2ccncc2)c2oc3ccccc3c2n1,8.2µM,i,23µM,?
Cc1oc2ccc(O)c(CN3CCOCC3)c2c1C(=O)Nc1ccc(C(C)C)cc1,i,i,nt,nt
COc1ccc(NC(=O)c2oc3ccc(S(=O)(=O)N4CCCCC4)cc3c2C)cc1,i,6.51µM,nt,nt
COc1ccc(F)cc1-c1cc(NC=O)c2ncc(-c3cc(OC)c(OC)c(OC)c3)n2c1,?,6.51µM,?,?
CC(C)=C1C2CCC1C1C(=O)N(CCc3ccccc3)C(=O)C21 (stereo unspecified),i,10µM,i,i
CC[N+]1=C(C)C(C)(C)c2cc(C)ccc21,?,i,5.17µM,?
CCCCN(C)CCNC(=O)c1nn(-c2ccc(OC)c(Cl)c2)c(=O)c2c1c1ccccc1n2C,i,i,nt,nt
COc1ccc(N(CC(=O)Nc2ccc3c(c2)OCCO3)S(=O)(=O)c2c(C)noc2C)cc1,?,2.9µM,?,i
O=C1c2cccc(OCC(=O)N3CCCc4ccccc43)c2CCN1Cc1ccc(F)cc1,?,9.2µM,i,i
Cc1ccc(OCC(=O)Nc2ccccc2C(N)=O)cc1,i,i,i,i
SMILES,KB-3-1 cytotox,KB-V1 cytotox,HT1080 IDH1KD tx,HT1080-NT tox
CC(CCc1ccccc1)NC(=O)c1ccc(NC(=O)c2ccccc2)cc1 (stereo unspecified),i,i,i,16µM
COc1ccccc1NC(=S)N/N=C/c1ccc(O)cc1,?,20.6µM,i,i
CCC(Sc1nc2ncccc2o1)C(=O)Nc1ccc(OC)c(OC)c1 (stereo unspecified),i,i,nt,nt
CCCCC(=O)NC(c1ccc([N+](=O)[O-])cc1)c1c(O)ccc2ccccc12 (stereo unspecified),?,16µM,?,16µM
COc1ccccc1CCNCc1ccc(OC)c(OCc2ccccc2)c1,?,4.61µM,?,?
Cc1cc(C(=O)NCCc2ccc(Cl)cc2)c2c(C)nn(-c3cccc(F)c3)c2n1,i,i,nt,nt
CC(=O)NC(c1cc(Cl)c2cccnc2c1O)C(C)C (stereo unspecified),i,?,nt,nt
O=[N+]([O-])c1cccc2nc3ccccc3c(NCCCn3ccnc3[N+](=O)[O-])c12,i,0.731µM,0.082µM,?
Cc1cc(NC(=O)CCS(=O)(=O)c2cc(Br)cc3c2N(C(=O)C2CC2)CC3)ccc1Br,i,?,nt,nt
Cc1ccccc1-c1ccnc2c(-c3ccc(F)cc3)c(C)nn12,i,i,nt,nt
CCc1nnc(SCC(=O)N(CC)c2ccccc2)c2cc3oc(C)cc3n12,i,i,nt,nt
COCC(C)Nc1ncnc2c1cnn2-c1ccc(C)c(C)c1 (stereo unspecified),i,i,nt,nt
O=C(/C(=C/c1ccccc1Cl)c1ccccc1)N1CCOCC1,i,23.1µM,i,i
CN(C)c1ccc(CNCCC2(O)CCOC(C)(C)C2)cc1 (stereo unspecified),i,i,i,i
CCOC(=O)c1c(C)[nH]c(C)c1C(=O)COC(=O)c1cccc(C)c1O,i,16µM,i,i
O=C(c1cnn2c(C(F)(F)F)cc(-c3ccccc3)nc12)N1CCCCC1c1cccnc1 (stereo unspecified),i,i,i,i
CCc1ccccc1Nc1ncnc2c1cnn2-c1ccc(Cl)cc1,i,i,nt,nt
